Test results published in PubChem BioAssay (EPA / NIEHS).
Values joined by “and” are separate entries in the source; they are usually repeats but may differ in a detail not shown here. Identical values can stand only once. Results filed as inconclusive are left out. Active and inactive are the calls of the source. The calls were made as follows: active = hit-call score of the fitted dose curve at least 0.9, where 1 is the maximum; inconclusive = response in the unintended direction; inactive = score below 0.9.

Assays:
[1] = target: human CYP2C9, CYP2C9 (gene 1559) (UniProt P11712); assay: NVS_ADME_hCYP2C9: NovaScreen (NVS) CYP450-related Enzyme Activity (ADME) Assay for human CYP2C9 (AID 2283108)
human CYP2C9, CYP2C9 (gene 1559), sequence (P11712 whole entry, looked up): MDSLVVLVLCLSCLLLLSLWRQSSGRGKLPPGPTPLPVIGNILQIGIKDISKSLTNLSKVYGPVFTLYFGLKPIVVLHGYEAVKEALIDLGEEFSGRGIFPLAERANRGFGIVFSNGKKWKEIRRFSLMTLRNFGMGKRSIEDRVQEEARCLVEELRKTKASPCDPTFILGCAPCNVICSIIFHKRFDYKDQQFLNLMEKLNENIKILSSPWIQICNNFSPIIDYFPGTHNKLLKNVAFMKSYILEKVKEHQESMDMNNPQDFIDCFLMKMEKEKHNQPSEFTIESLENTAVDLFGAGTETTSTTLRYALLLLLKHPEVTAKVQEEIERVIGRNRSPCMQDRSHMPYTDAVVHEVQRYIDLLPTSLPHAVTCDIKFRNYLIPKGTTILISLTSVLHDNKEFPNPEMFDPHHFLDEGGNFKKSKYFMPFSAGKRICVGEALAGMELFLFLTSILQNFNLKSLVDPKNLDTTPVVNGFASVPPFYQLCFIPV
In short: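 Cell-free assay of recombinant human CYP2C9 produced in Sf9 cells, with enzyme activity read by fluorescence intensity 0.75 h after compound addition. Loss of signal versus an acetonitrile negative control indicates inhibition. Primary screen used 10 uM in duplicate; actives were retested in concentration series.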

[2] = target: human CYP1A1, CYP1A1 (gene 1543) (UniProt P04798); assay: NVS_ADME_hCYP1A1: NovaScreen (NVS) CYP450-related Enzyme Activity (ADME) Assay for human CYP1A1 (AID 2283100)
human CYP1A1, CYP1A1 (gene 1543), sequence (P04798 whole entry, looked up): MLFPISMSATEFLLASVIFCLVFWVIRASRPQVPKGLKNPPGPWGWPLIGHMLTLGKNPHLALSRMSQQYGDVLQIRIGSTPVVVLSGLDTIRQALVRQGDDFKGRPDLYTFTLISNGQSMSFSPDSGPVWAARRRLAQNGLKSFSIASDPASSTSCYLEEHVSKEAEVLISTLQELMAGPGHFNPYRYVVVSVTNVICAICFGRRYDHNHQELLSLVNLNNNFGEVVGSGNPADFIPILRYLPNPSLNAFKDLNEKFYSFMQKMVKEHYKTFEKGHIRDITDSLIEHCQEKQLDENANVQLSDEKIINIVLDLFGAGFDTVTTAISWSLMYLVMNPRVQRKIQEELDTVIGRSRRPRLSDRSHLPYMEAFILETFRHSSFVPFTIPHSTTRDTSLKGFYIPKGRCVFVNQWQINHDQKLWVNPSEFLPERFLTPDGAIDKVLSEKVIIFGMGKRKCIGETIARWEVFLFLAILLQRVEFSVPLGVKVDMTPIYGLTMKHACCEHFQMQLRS
In short: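 Cell-free fluorescence assay of recombinant human CYP1A1 activity with a specific substrate, read 1 h after dosing. Compounds were screened in duplicate at 10 uM, then hits tested in concentration-response up to 20 uM; acetonitrile served as baseline.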

[3] = target: human CYP1A2, CYP1A2 (gene 1544) (UniProt P05177); assay: NVS_ADME_hCYP1A2: NovaScreen (NVS) CYP450-related Enzyme Activity (ADME) Assay for human CYP1A2 (AID 2283102);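 also: potency for inhibition since loss of fluorescence marks reduced CYP1A2 activity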
human CYP1A2, CYP1A2 (gene 1544), sequence (P05177 whole entry, looked up): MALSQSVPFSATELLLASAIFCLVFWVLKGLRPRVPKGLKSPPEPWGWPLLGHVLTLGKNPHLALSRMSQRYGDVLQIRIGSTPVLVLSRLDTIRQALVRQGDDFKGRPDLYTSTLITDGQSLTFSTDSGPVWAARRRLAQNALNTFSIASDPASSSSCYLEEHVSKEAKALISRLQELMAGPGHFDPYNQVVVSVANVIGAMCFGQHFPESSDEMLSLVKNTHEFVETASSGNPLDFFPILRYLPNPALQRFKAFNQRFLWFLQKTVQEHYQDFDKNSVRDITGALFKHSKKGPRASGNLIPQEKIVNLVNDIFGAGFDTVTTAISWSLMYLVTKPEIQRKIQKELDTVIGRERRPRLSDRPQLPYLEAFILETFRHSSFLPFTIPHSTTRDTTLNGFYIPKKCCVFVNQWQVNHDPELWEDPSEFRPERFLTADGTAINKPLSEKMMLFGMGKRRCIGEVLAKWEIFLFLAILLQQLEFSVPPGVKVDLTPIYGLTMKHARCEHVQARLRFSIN
In short: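 Cell-free recombinant human CYP1A2 expressed in insect cells, with fluorogenic substrate; fluorescence intensity read 0.5 h after dosing. Loss of signal relative to acetonitrile baseline scored. Primary screen in duplicate at 10 uM; actives retested in concentration series.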

[4] = target: human CYP2B6, CYP2B6 (gene 1555) (UniProt P20813); assay: NVS_ADME_hCYP2B6: NovaScreen (NVS) CYP450-related Enzyme Activity (ADME) Assay for human CYP2B6 (AID 2283101)
human CYP2B6, CYP2B6 (gene 1555), sequence (P20813 whole entry, looked up): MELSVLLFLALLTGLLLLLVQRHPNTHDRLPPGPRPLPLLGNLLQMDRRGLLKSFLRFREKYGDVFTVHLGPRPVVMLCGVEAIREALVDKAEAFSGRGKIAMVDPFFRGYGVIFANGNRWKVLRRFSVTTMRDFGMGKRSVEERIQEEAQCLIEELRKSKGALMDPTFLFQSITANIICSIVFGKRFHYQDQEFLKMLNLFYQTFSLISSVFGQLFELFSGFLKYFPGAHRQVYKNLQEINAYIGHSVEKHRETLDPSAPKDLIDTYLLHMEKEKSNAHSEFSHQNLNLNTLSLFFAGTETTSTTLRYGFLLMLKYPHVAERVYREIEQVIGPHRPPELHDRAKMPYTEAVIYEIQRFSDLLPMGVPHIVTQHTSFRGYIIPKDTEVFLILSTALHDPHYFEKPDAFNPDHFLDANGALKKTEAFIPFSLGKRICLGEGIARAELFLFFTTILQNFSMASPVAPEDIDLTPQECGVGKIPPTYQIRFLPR
In short: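 Fluorescence-based enzyme activity of recombinant human CYP2B6, measured 1 h post-dose against acetonitrile vehicle baseline. Screened at a single concentration of 10 uM in duplicate before concentration-response follow-up.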

[5] = target: Cytochrome P450 2C19 (Homo sapiens) (UniProt P33261); assay: NVS_ADME_hCYP2C19: NovaScreen (NVS) CYP450-related Enzyme Activity (ADME) Assay for human CYP2C19 (AID 2283113);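 as to AC50: potency for inhibition seen as loss of fluorescent signal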
In short: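 Cell-free assay of recombinant human CYP2C19 expressed in insect cells, with a fluorogenic substrate; fluorescence intensity read 1 hour after dosing. Loss of signal relative to acetonitrile negative control indicates inhibition. Primary screen at 10 uM in duplicate, then concentration series.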

[6] = target: human CYP2D6, CYP2D6 (gene 1565) (UniProt P10635); assay: NVS_ADME_hCYP2D6: NovaScreen (NVS) CYP450-related Enzyme Activity (ADME) Assay for human CYP2D6 (AID 2283107)
human CYP2D6, CYP2D6 (gene 1565), sequence (P10635 whole entry, looked up): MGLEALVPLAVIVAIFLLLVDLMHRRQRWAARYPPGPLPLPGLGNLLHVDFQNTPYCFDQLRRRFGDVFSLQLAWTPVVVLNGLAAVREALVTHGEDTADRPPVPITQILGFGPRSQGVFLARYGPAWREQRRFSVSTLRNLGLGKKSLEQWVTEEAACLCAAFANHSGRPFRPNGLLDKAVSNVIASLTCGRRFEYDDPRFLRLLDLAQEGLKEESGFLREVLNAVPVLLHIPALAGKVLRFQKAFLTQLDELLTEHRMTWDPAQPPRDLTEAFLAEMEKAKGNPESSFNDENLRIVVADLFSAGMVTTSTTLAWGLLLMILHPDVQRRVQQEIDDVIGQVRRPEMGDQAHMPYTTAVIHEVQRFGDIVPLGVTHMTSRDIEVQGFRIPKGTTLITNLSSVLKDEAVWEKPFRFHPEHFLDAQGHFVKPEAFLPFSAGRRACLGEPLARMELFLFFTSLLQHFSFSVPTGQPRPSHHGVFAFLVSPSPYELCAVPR
Method: NVS_ADME_hCYP2D6 is a biochemical, single-readout assay that uses extracted gene-proteins from insect cells in a cell-free assay. Measurements were taken 1 hour after chemical dosing in a 96-well plate.NVS_ADME_hCYP2D6 is one of one assay component(s) measured or calculated from the NVS_ADME_hCYP2D6 assay. It is designed to make measurements of enzyme activity, a form of enzyme reporter, as detected with fluorescence intensity signals by Fluorescence technology.Data from the assay component NVS_ADME_hCYP2D6 was analyzed into 1 assay endpoint. This assay endpoint, NVS_ADME_hCYP2D6, was analyzed in the positive analysis fitting direction relative to Acetonitrile as the negative control and baseline of activity. Using a type of enzyme reporter, loss-of-signal activity can be used to understand changes in the enzymatic activity as they relate to the gene CYP2D6. Furthermore, this assay endpoint can be referred to as a primary readout, because this assay has produced multiple assay endpoints where this one serves a enzymatic activity function. To generalize the intended target to other relatable targets, this assay endpoint is annotated to the cyp intended target family, where the subfamily is xenobiotic metabolism.
(§1) Binding assays used specific radioligands (tritiated, iodinated) with non-radioactive competitive displacement ligands in agonist or antagonist protocols (as indicated) and various reference compounds and inhibitors to titrate specific binding to receptors and transporters. Most enzyme assays (CYPs, kinases, phosphatases, proteases, HDACs) used recombinant protein and specific substrates (fluorescence mostly, some colorimetric and radioactive) and inhibitors, followed by a biochemical separation of substrate and product. All assays for the biochemical HTS were initially run in duplicate at a single concentration (10 uM for CYP450 assays and 25 uM for all others). […] Each assay was run with positive and negative controls, and concurrent controls on every plate. The follow-up (secondary) screen tested active chemical-pairs in concentration series, as well as a few additional assays not tested in the primary screen, some selected negative inactives, and several cases re-run in the concentration series for confirmatory purposes.

[7] = target: rat CYP2A2, Cyp2a2 (gene 24895) (UniProt P15149); assay: NVS_ADME_rCYP2A2: NovaScreen (NVS) CYP450-related Enzyme Activity (ADME) Assay for rat CYP2A2 (AID 2283116)
rat CYP2A2, Cyp2a2 (gene 24895), sequence (P15149 whole entry, looked up): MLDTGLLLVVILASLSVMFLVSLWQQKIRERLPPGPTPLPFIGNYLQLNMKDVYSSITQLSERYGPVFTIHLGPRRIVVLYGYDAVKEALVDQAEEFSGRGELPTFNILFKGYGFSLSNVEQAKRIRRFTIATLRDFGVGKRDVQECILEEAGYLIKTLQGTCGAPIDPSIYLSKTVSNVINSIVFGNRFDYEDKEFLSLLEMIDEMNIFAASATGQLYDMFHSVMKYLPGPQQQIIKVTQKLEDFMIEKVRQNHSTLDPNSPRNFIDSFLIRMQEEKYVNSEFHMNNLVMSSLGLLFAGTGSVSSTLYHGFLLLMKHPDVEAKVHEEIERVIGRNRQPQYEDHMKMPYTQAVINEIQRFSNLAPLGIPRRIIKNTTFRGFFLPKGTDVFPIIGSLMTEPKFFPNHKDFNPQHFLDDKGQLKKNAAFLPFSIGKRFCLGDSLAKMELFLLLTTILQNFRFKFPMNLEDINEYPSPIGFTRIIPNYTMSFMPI
In short: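 Cell-free recombinant rat CYP2A2 activity with fluorogenic substrate, fluorescence read 0.2 h after dosing. Chemicals screened at 10 uM in duplicate, hits then run in concentration-response up to 20 uM; signal loss versus acetonitrile baseline.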

[8] = target: human CYP4F12, CYP4F12 (gene 66002) (UniProt Q9HCS2); assay: NVS_ADME_hCYP4F12: NovaScreen (NVS) CYP450-related Enzyme Activity (ADME) Assay for human CYP4F12 (AID 2283111)
human CYP4F12, CYP4F12 (gene 66002), sequence (Q9HCS2 whole entry, looked up): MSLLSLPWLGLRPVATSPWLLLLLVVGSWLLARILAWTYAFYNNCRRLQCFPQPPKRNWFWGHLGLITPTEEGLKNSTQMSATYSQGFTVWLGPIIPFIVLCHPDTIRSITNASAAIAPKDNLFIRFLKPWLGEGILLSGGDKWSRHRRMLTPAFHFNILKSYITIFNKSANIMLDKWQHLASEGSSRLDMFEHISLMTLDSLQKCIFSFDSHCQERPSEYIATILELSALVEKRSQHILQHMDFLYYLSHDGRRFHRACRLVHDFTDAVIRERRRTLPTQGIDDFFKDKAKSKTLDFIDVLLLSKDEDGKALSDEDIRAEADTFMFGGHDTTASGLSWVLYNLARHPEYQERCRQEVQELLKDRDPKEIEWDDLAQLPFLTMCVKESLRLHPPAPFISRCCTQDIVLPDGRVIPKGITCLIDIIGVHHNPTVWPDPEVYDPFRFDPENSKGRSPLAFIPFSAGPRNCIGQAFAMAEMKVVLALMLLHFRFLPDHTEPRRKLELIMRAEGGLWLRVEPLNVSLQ
In short: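 Cell-free fluorescence assay of recombinant human CYP4F12 activity on a specific substrate, read 0.5 h after dosing. Primary screen in duplicate at 10 uM, then concentration series for actives; loss of signal fitted against acetonitrile negative control.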

[9] = target: Cytochrome P450 3A4 (Homo sapiens) (UniProt P08684); assay: NVS_ADME_hCYP3A4: NovaScreen (NVS) CYP450-related Enzyme Activity (ADME) Assay for human CYP3A4 (AID 2283110)
Cytochrome P450 3A4 (Homo sapiens), sequence (P08684 whole entry, looked up): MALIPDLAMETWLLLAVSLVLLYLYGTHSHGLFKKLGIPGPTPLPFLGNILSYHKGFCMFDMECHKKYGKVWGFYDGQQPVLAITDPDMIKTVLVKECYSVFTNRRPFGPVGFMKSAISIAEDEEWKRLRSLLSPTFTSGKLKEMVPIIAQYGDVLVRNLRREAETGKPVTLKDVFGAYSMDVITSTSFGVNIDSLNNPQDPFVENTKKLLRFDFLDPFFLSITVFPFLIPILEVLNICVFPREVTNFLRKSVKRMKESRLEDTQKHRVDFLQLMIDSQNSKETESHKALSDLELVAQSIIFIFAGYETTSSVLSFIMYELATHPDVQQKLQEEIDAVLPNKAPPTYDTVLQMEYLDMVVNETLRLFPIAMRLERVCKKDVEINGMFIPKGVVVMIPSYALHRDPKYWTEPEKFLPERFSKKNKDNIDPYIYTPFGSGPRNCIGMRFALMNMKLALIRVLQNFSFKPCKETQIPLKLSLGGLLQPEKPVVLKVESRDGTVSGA
Method: NVS_ADME_hCYP3A4 is a biochemical, single-readout assay that uses extracted gene-proteins from insect cells in a cell-free assay. Measurements were taken 0.33 hour after chemical dosing in a 96-well plate.NVS_ADME_hCYP3A4 is one of one assay component(s) measured or calculated from the NVS_ADME_hCYP3A4 assay. It is designed to make measurements of enzyme activity, a form of enzyme reporter, as detected with fluorescence intensity signals by Fluorescence technology.Data from the assay component NVS_ADME_hCYP3A4 was analyzed into 1 assay endpoint. This assay endpoint, NVS_ADME_hCYP3A4, was analyzed in the positive analysis fitting direction relative to Acetonitrile as the negative control and baseline of activity. Using a type of enzyme reporter, loss-of-signal activity can be used to understand changes in the enzymatic activity as they relate to the gene CYP3A4. Furthermore, this assay endpoint can be referred to as a primary readout, because this assay has produced multiple assay endpoints where this one serves a enzymatic activity function. To generalize the intended target to other relatable targets, this assay endpoint is annotated to the cyp intended target family, where the subfamily is xenobiotic metabolism.
as §1

`NS(=O)(=O)C(F)(F)C(F)(F)C(F)(F)C(F)(F)C(F)(F)C(F)(F)C(F)(F)C(F)(F)F` was tested, and the AC50 [1] was 1.97 µM (active).

With `CC#Cc1cc(C)nc(Nc2ccccc2)n1` the AC50 [2] was 0.617 µM (active) and the AC50 [3] was 1.96 µM (active).

For `Oc1c(Cl)c(Cl)c(Cl)c(Cl)c1Cl`, the outcome [4] was “inactive”.

In the case of `CCNc1nc(NC(C)C)nc(SC)n1`, the AC50 [3] is reported as 4.92 µM (active) and the AC50 [5] is reported as 4.91 µM (active).

With `ClC1=C(Cl)[C@]2(Cl)[C@@H]3[C@H]4C[C@H]([C@@H]5O[C@H]45)[C@@H]3[C@@]1(Cl)C2(Cl)Cl` the AC50 [4] was 4.45 µM (active).

`O=C(N[C@H]1CN2CCC1CC2)c1cc2ccoc2cn1` was tested, and the AC50 [6] was 2.09 µM (active).

For `C[C@]12CCC(=O)C=C1CC[C@@H]1[C@@H]2CC[C@]2(C)C(=O)CC[C@@H]12`, the AC50 [5] was 10 µM (active) and 6.19 µM (active) and 5.77 µM (active) and the AC50 [7] was 1.52 µM (active).

`Cc1ccc(O)c(C)c1` was tested, and the outcome [8] was “inactive”.

`CCC(C)(c1ccc(O)cc1)c1ccc(O)cc1` was tested, and the AC50 [4] was 4.81 µM (active), the AC50 [1] was 6.47 µM (active) and the outcome [9] was “inactive”. The AC50 [5] was 4.4 µM (active).

In the case of `ClC1=C(Cl)[C@]2(Cl)[C@@H]3[C@@H]4C[C@@H]([C@H]5O[C@@H]45)[C@@H]3[C@@]1(Cl)C2(Cl)Cl`, the AC50 [4] is reported as 3.88 µM (active) and the AC50 [5] is reported as 3.57 µM (active).

For `ClC(Cl)=C(c1ccc(Cl)cc1)c1ccc(Cl)cc1`, the outcome [4] was “inactive”, the outcome [5] was “inactive” and the outcome [7] was “inactive”.

In the case of `ClC1=C(Cl)[C@]2(Cl)[C@@H]3[C@@H](Cl)[C@H]4O[C@H]4[C@@H]3C1(Cl)C2(Cl)Cl`, the AC50 [4] is reported as 7.84 µM (active).

For `CC(C)(c1ccccc1)c1ccc(O)cc1`, the AC50 [4] was 7.47 µM (active), the outcome [6] was “inactive” and the AC50 [1] was 10 µM (active). For the same compound, the outcome [9] was “inactive”.
